PubChem BioAssay

Test: small-molecule microarray binders of probe aLefty2, primary screen, biochemical, biotinylated probe, 635/667 nm fluorescence (AID 1094);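 also: score merges spot fluorescence near 667 nm with spot signal-to-noise ratio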
Conditions: higher = more signal
In the case of `COc1ccc([Si](C)(C)[C@H]2[C@H](CC(=O)N3CCC[C@H]3CO)O[C@@]3(C(=O)N(Cc4cccc(N5C(=O)COc6ccccc65)c4)c4ccccc43)[C@@H]2C)cc1`, the composite z-score is reported as -0.166. `CC(=O)OC[C@H]1O[C@H](C#CCCCc2ccccc2)C=C[C@@H]1OC(C)=O` gave a composite z-score of -0.239. `CC(C)[C@H](NC(=O)OC(C)(C)C)[C@@H](O)CC(=O)OC(C)(C)C` gave a composite z-score of -0.22. With `COCCCNC(=O)[C@]1(CCC(=O)OC(C)(C)C)N=C(c2ccc(OCCCO)cc2)O[C@@H]1c1ccccc1N=[N+]=[N-]` the composite z-score was 0.0979. `C[C@@H]1C=CCC(=O)OC[C@H](C)C(=O)N[C@@H](C)C(=O)OC1` showed a composite z-score of -0.293. `COC(=O)[C@@]1(Cc2ccc(F)cc2)[C@H]2c3cc(C(=O)N(C)C)n(Cc4ccc(OC)c(OC)c4)c3C[C@H]2CN1C(=O)c1ccccc1` gave a composite z-score of 0.498. In the case of `CCCCCN1CC=CC23O[C@@H]4C=CCOC(=O)[C@@H]4[C@H]2C(=O)N(CCCCCCO)[C@@H]3C1=O` (stereo not given in full), the composite z-score is reported as -0.0436. With `COc1ccc(O[C@H]2C=C[C@@H](c3ccccc3)O[C@@H]2COC(=O)CCC(C)=NO[C@H](C)c2cn([C@@H]3COC[C@H]3O)nn2)cc1` the composite z-score was -0.181. `C#C[C@@H]1Oc2ccccc2S(=O)(=O)N2CCC[C@H]12` gave a composite z-score of 0.0886. With `CC(C)(C)OC(=O)CC[C@]1(C(N)=O)COC(c2ccc(OCCCO)cc2)=N1` the composite z-score was 0.65. Molecule `COc1ccc(O[C@H]2C=C[C@@H](c3ccccc3)O[C@@H]2COC(=O)CCC(C)=NOC[C@@H](C)[C@H](OCc2ccccc2)C(C)C)cc1` has a composite z-score of -0.261. In the case of `Cc1ccc(F)cc1S(=O)(=O)N[C@@H]1CCN(Cc2ccc(CC(C)C)cc2)C1`, the composite z-score is reported as -0.192. Work on `CCc1cc2c(nc1CC)CCN(CCC(C)=NOC(C)CN1CCCc3nc(C)c(C)cc31)C2` (stereo not given) yielded a composite z-score of 0.696. With `Cc1ccc(S(=O)(=O)N[C@@H]2COC(=O)[C@H](C)COC(=O)CC=C[C@H]2C)cc1` the composite z-score was -0.18. `O=C1C[C@@H](O)[C@@H](O)[C@@H]2[C@@H]3C(=O)N(Cc4ccc5c(c4)OCO5)C(=O)[C@@H]3CC[C@@H]12` gave a composite z-score of -0.072. In the case of `CN1C(=O)[C@@]2(CCC(=O)OC(C)(C)C)N=C(c3ccc(OCCCO)cc3)O[C@H]2c2ccccc21`, the composite z-score is reported as 0.0112. In the case of `COCCOC(=O)N1C(=O)[C@@]2(c3cc(C#CC4(O)CCCCCC4)ccc31)[C@H](C(=O)N1CCN(c3ncccn3)CC1)[C@H]1C(=O)O[C@H](c3ccccc3)[C@H](c3ccccc3)N1[C@@H]2c1ccc(OCCO)cc1`, the composite z-score is reported as -0.0075. For `CCOC(=O)[C@H](CC(C)C)NC(=O)CCC1CC(OC(=O)NCc2cccc3ccccc23)CC2(CCCC(COC(=O)NCCc3ccccc3OC)O2)O1` (stereo not given in full), the composite z-score was -0.0505. In the case of `COC(=O)[C@H](C)NC(=O)CCC1CC(OC(=O)NCc2cccc3ccccc23)CC2(CCCC(COC(=O)NCCc3ccc(Cl)cc3)O2)O1` (stereo not given in full), the composite z-score is reported as -0.145. Work on `O[C@@H](Cc1ccccc1)[C@H]1C2C=CCCC(c3ccccc3)=C2CN1Cc1cccc(Cl)c1` (stereo not given in full) yielded a composite z-score of -0.106. For `O=C1[C@H]2[C@H]3[C@H](O)[C@H](O)CC(=NO[C@@H]4O[C@H](CO)[C@@H](O)[C@H](O)[C@H]4O)[C@@H]3CC[C@H]2C(=O)N1Cc1ccccc1`, the composite z-score was -0.103. `COCCOC(=O)N1C(=O)[C@@]2(c3cc(C#CCNC(N)=O)ccc31)[C@H](c1ccccc1OCCO)N1[C@H](c3ccccc3)[C@H](c3ccccc3)OC(=O)[C@H]1[C@@H]2C(=O)N1CCN(c2ncccn2)CC1` showed a composite z-score of 0.065. For `O=C1[C@H]2[C@H]3[C@H](O)[C@H](O)CC(=NO[C@@H]4O[C@H](CO)[C@@H](O)[C@H](O)[C@H]4O)[C@H]3CC[C@H]2C(=O)N1Cc1ccccc1`, the composite z-score was -0.0015. In the case of `CC(C)(C)N1C(=O)[C@H]2[C@H]3[C@H](O)[C@H](O)CC(=NO[C@@H]4O[C@H](CO)[C@@H](O)[C@H](O)[C@H]4O)[C@@H]3CC[C@H]2C1=O`, the composite z-score is reported as -0.217. `O=C1[C@H]2[C@H]3[C@H](O)[C@H](O)CC(=NO[C@@H]4O[C@H](CO)[C@@H](O)[C@H](O)[C@H]4O)[C@H]3CC[C@H]2C(=O)N1C1CCCCC1` gave a composite z-score of -0.0652. For `CC[C@@H](c1ccccc1)n1c(=O)n2n(c1=O)[C@H]1[C@H](O)[C@@H]3O[C@@H]3C(=NOCC(C)C)[C@H]1CC2`, the composite z-score was -0.213. In the case of `CCCC[C@@H](O)C1=C(C)C[C@H]2C(=O)N(Cc3ccccc3)C(=O)[C@H]2[C@H]1CO`, the composite z-score is reported as -0.0998. `CC(C)=C1C(=O)C(c2ccccc2)=C2CN3C(=O)N(CCc4ccccc4)C(=O)[C@]3(Cc3ccc(F)cc3)[C@H]21` gave a composite z-score of 0.253. Molecule `N#Cc1ccc(NN2C(C(O)c3cc(C(F)(F)F)cc(C(F)(F)F)c3)C=CC3C(=O)N(c4ccccc4)C(=O)C32)cc1` (stereo not given) has a composite z-score of 0.135. `[N-]=[N+]=NCc1ccccc1[C@@H]1OC(c2ccc(OCCCO)cc2)=N[C@]1(Cc1ccccc1)C(=O)N1CCOCC1` showed a composite z-score of 0.422. Molecule `CC(CCN1CCCCc2nc(C)c(C)cc21)=NOC(C)CN1CCCCc2nc(C)c(C)cc21` (stereo not given) has a composite z-score of -0.0101. Work on `O=C(NN=C1C[C@@H](O)[C@@H](O)[C@@H]2[C@@H]3C(=O)N(c4cccc(Oc5ccccc5)c4)C(=O)[C@@H]3CC[C@H]12)OCc1ccccc1` yielded a composite z-score of -0.0812. In the case of `CCOC(=O)CCN1C(=O)[C@H]2[C@H]3[C@H](O)[C@H](O)CC(=O)[C@H]3CC[C@H]2C1=O`, the composite z-score is reported as -0.225. In the case of `O=C1O[C@@H](c2ccccc2)[C@@H](c2ccccc2)N2[C@@H](c3ccc(OCCO)cc3)[C@]3(C(=O)Nc4ccc(C#CCCO)cc43)[C@@H](C(=O)N3CCCCCCC3)[C@H]12`, the composite z-score is reported as 1.35. With `c1ccc(C2NCCc3c2[nH]c2ccccc32)cc1` (stereo not given) the composite z-score was -0.126.
